Data on six compounds can be found in ChEMBL document CHEMBL1961873, “Compounds: GSK PKIS; Assays: Nanosyn kinase panel” (2012).

The target in experiment [1] is Serine/threonine-protein kinase pim-2 (Homo sapiens) (UniProt Q9P1W9). The following applies: at 1 µM.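 Further: each value is a mean of the inhibition measurements against the kinase.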
Experiment [2] deals with Serine/threonine-protein kinase pim-3 (Homo sapiens) (UniProt Q86V86). The following applies: at 0.1 µM.
Experiment [3] has the same target. The following applies: at 1 µM.
The target of experiment [4] is T1, MAP kinase-activated protein kinase 5 (Homo sapiens) (UniProt Q8IW41).
T1 sequence (whole entry): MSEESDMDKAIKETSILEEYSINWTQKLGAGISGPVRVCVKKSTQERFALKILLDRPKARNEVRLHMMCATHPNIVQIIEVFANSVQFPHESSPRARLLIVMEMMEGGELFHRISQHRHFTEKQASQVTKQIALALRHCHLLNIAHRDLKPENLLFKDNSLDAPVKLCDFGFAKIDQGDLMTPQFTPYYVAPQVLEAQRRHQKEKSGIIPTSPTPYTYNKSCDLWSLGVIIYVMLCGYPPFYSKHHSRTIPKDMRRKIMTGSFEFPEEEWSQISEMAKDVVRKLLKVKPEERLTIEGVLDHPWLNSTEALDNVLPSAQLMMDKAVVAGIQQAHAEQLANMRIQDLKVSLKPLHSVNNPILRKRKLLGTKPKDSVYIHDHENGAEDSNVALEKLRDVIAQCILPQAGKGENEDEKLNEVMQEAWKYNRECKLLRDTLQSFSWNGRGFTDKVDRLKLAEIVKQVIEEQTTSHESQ
Conditions: at 0.1 µM.

Experiment [5] addresses T1, MAP kinase-activated protein kinase 5 (Homo sapiens). The following applies: at 1 µM.
For experiment [6], the target named is Serine/threonine-protein kinase SIK1 (Homo sapiens) (UniProt P57059). Conditions: at 0.1 µM.
Experiment [7] has the same target. The following applies: at 1 µM.
Experiment [8] addresses Serine/threonine-protein kinase SIK2 (Homo sapiens) (UniProt Q9H0K1). The following applies: at 0.1 µM.
Experiment [9] shares this target. The following applies: at 1 µM.
Experiment [10] deals with T2, Serine/threonine-protein kinase TBK1 (Homo sapiens) (UniProt Q9UHD2).
T2 sequence (whole entry): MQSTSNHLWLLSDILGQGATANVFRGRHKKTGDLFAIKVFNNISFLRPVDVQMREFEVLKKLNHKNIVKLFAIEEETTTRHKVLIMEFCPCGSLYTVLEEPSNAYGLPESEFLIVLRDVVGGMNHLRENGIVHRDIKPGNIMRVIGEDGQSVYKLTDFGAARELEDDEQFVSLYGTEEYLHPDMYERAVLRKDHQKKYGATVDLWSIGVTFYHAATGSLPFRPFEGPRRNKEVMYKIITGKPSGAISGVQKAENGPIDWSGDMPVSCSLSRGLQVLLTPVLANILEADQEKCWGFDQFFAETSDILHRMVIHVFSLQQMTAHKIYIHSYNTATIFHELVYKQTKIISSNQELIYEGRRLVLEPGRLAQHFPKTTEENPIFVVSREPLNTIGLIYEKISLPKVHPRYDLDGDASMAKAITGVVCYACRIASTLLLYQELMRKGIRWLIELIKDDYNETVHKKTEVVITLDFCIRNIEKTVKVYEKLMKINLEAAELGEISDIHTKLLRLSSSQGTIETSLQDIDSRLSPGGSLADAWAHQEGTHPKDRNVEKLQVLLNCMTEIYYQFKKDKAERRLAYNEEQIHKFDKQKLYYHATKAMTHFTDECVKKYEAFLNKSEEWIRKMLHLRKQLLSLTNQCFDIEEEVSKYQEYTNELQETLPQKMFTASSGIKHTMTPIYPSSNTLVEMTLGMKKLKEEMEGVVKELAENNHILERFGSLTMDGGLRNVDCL
Conditions: at 0.1 µM.

The target in experiment [11] is T2, Serine/threonine-protein kinase TBK1 (Homo sapiens). Conditions: at 1 µM.
For experiment [12], the target named is T3, Testis-specific serine/threonine-protein kinase 1 (Homo sapiens) (UniProt Q9BXA7).
T3 sequence (whole entry): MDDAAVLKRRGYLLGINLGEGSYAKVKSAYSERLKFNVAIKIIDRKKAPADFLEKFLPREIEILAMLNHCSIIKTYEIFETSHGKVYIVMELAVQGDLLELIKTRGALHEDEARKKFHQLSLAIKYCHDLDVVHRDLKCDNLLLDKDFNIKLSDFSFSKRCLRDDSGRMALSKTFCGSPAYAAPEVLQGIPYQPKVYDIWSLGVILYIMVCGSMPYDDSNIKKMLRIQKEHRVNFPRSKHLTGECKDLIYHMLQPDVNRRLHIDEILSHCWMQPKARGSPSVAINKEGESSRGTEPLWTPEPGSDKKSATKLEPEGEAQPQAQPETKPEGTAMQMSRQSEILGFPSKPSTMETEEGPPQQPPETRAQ
Conditions: at 0.1 µM.

Experiment [13] addresses T3, Testis-specific serine/threonine-protein kinase 1 (Homo sapiens). Conditions: at 1 µM.
Experiment [14] deals with T4, Testis-specific serine/threonine-protein kinase 2 (Homo sapiens) (UniProt Q96PF2).
T4 sequence (whole entry): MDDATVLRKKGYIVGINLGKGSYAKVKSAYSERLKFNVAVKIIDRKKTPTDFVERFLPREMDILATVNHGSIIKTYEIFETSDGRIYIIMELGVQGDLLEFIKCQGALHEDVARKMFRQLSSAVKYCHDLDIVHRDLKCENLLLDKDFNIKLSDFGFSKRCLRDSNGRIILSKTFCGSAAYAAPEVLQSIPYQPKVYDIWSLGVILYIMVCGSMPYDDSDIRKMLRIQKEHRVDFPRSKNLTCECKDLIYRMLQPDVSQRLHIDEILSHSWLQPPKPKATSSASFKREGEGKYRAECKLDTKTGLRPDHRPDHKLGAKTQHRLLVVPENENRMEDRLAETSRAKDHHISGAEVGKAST
The following applies: at 0.1 µM.

The target of experiment [15] is T4, Testis-specific serine/threonine-protein kinase 2 (Homo sapiens). The following applies: at 1 µM.
The target of experiment [16] is Casein kinase I isoform alpha (Homo sapiens) (UniProt P48729). The following applies: at 0.1 µM.
The target is the same in experiment [17]. The following applies: at 1 µM.
Experiment [18] has as its target Casein kinase I isoform gamma-1 (Homo sapiens) (UniProt Q9HCP0). Conditions: at 0.1 µM.
Experiment [19] shares this target. The following applies: at 1 µM.
The target of experiment [20] is Casein kinase I isoform gamma-2 (Homo sapiens) (UniProt P78368). The following applies: at 0.1 µM.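 Further: values are mean inhibition figures reported as part of the GSK PKIS dataset.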

SMILES strings stand for the structures.

Sequence of Serine/threonine-protein kinase SIK1 (Homo sapiens) (P57059 whole entry): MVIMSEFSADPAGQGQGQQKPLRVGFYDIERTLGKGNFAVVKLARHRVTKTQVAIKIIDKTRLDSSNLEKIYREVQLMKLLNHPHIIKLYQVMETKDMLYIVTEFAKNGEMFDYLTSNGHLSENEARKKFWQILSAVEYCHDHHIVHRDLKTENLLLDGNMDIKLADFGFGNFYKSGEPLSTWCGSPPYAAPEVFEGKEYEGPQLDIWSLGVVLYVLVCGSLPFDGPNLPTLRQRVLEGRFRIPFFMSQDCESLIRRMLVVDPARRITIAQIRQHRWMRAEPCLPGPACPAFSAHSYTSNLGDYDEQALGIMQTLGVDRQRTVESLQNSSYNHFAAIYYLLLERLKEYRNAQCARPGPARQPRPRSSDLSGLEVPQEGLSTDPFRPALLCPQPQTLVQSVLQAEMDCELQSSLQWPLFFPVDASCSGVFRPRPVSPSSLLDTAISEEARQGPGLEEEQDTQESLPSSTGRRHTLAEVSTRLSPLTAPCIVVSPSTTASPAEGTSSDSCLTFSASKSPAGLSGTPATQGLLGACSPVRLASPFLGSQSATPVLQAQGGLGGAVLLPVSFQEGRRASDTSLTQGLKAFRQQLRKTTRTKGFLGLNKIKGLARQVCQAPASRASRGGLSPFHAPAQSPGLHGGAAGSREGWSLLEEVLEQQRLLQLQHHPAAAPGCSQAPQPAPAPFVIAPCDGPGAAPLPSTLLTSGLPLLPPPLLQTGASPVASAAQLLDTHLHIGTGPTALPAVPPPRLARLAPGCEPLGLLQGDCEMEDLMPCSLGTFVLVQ
Sequence of Serine/threonine-protein kinase pim-2 (Homo sapiens) (Q9P1W9 whole entry, looked up): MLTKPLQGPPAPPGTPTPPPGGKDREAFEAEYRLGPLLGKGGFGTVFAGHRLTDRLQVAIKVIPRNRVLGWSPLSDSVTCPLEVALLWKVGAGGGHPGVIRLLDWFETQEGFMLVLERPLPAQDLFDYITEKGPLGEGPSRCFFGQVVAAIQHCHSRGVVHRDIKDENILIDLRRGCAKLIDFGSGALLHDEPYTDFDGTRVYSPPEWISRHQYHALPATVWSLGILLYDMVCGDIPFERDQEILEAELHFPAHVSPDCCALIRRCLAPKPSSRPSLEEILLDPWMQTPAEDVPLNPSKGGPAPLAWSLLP
Sequence of Casein kinase I isoform alpha (Homo sapiens) (P48729 2-337 limits assumed): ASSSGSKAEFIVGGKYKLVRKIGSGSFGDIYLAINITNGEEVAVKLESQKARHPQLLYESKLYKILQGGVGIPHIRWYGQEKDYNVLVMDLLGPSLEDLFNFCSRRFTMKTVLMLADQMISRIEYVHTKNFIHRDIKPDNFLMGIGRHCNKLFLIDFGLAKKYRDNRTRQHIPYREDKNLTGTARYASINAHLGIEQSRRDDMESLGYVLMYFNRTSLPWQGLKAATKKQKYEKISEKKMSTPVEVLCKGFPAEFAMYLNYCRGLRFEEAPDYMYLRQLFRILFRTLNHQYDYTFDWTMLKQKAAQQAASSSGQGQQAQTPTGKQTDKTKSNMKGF
Sequence of Casein kinase I isoform gamma-2 (Homo sapiens) (P78368 whole entry, looked up, canonical isoform): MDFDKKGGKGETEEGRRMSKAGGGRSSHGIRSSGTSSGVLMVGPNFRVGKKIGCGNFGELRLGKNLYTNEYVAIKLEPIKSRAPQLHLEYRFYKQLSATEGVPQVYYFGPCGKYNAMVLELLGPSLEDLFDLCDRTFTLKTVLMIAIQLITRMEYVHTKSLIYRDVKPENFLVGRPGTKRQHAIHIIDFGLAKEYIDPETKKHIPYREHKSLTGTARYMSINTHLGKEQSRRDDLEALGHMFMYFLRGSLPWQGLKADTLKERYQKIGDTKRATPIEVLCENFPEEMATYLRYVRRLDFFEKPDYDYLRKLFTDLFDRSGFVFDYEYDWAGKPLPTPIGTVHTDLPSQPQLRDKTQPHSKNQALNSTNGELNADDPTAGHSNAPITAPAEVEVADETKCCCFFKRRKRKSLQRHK
Sequence of Serine/threonine-protein kinase SIK2 (Homo sapiens) (Q9H0K1 whole entry, looked up): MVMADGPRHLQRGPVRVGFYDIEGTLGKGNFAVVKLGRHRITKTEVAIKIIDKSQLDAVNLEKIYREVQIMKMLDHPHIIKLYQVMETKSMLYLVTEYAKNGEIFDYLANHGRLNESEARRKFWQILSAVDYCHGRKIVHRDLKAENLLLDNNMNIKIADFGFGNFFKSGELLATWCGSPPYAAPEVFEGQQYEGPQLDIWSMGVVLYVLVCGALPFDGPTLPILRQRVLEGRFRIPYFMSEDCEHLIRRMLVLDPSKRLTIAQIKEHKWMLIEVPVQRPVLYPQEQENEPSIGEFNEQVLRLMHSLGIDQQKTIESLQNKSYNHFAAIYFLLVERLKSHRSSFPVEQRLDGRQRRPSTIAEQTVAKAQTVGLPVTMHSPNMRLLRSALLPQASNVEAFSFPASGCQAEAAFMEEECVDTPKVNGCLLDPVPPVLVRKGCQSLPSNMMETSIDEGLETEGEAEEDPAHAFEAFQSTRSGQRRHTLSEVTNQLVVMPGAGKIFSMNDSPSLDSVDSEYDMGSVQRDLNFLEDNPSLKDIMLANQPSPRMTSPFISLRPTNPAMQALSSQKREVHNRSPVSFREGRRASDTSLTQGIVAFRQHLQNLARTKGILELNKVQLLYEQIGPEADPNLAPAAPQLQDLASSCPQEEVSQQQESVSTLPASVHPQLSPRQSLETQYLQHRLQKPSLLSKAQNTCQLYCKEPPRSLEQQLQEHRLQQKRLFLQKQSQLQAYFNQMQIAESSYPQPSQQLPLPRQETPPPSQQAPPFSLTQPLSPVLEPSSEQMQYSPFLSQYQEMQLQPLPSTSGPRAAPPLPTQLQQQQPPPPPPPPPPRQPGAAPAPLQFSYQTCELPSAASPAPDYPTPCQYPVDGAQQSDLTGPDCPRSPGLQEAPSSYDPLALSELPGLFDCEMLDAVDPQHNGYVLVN
Sequence of Casein kinase I isoform gamma-1 (Homo sapiens) (Q9HCP0 whole entry, looked up, canonical isoform): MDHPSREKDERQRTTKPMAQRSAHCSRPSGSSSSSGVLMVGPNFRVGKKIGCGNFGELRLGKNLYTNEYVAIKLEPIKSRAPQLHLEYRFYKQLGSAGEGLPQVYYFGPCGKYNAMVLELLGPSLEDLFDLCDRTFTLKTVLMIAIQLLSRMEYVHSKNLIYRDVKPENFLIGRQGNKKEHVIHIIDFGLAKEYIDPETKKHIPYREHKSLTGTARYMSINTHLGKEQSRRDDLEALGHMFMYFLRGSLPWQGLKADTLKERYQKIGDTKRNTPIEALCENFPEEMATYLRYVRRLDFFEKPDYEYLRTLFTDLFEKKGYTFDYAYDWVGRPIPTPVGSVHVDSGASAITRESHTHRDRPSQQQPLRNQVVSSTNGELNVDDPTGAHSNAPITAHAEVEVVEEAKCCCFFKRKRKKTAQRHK

As for `CC(C)c1ccc(Nc2nccc(-c3cnn4ncccc34)n2)cc1`, the inhibition in experiment [1] was 1.73%; in [2], 0.51%; in experiment [3] it was 6.16%; in experiment [4], 0.53%; in experiment [5], 1.09%; in [6], 4.79%. For the same compound, the inhibition was 8.55% in experiment [7]; 2.73% in [8]; 11.3% in experiment [9]; 1.14% in experiment [10]; 13.9% in experiment [11]; 3.15% in experiment [12]. Besides, the inhibition in experiment [13] was 5.95%; in experiment [14] it was 2.67%; in [15] it was 0.57%; in [16], -5.73%; in experiment [17], 12.9%; in experiment [18], 2.02%. For the same compound, the inhibition in [19] was 8.9%; in [20], 3.16%.

`COc1cccc(-n2nc(C)c3c(N/N=C(\C)c4ccncc4)ncnc32)c1`: the inhibition is -0.42% in experiment [1]; -0.59% in [2]; -1.03% in experiment [3]; -0.18% in experiment [4]; -0.64% in [5]; 1.56% in [6]. Further, the inhibition in [7] is 3.69%; in experiment [8], 0.4%; in [9] it was -0.38%; in experiment [10] it was -0.16%; in experiment [11], -1.57%; in [12], 1.47%. The inhibition in [13] is 1.88%; in [14] it was -0.53%; in experiment [15] it was -0.42%; in experiment [16] it was -1.81%; in [17] it was 0.17%; in experiment [18], 0.02%. In addition, the inhibition stood at 0.62% in experiment [19] and 0.14% in [20].

As for `CN(C)c1cc2c(Nc3ccc4c(cnn4Cc4ccccc4)c3)ncnc2cn1`, the inhibition is 0.31% in [1]; -0.8% in [2]; 0.43% in experiment [3]; 0.61% in experiment [4]; 0.28% in experiment [5]; 3.9% in experiment [6]. For the same compound, the inhibition in experiment [7] worked out at 4.59%; in [8], 2.41%; in experiment [9], 4.92%; in experiment [10], 1.07%; in experiment [11], 3.14%; in [12], 3.54%. Further, the inhibition was -2.44% in experiment [13]; 1.31% in [14]; -1.33% in experiment [15]; 0.64% in [16]; 4.63% in [17]; 2.47% in [18]. The inhibition in experiment [19] was determined as 3.24%; in experiment [20] it was 2.05%.

For `COC(=O)Nc1nc2cc(Oc3ccc(NC(=O)Nc4cccc(Br)c4)cc3)ccc2[nH]1`, the inhibition in [1] was -0.13%; in experiment [2], -0.57%; in experiment [3], 0.5%; in experiment [4], 1.32%; in experiment [5], 1.31%; in experiment [6] it was 7.8%. The inhibition in experiment [7] is 11.9%; in experiment [8], -0.32%; in experiment [9], 7.96%; in [10], -1.34%; in experiment [11], 3.82%; in [12] it was 2.91%. Besides, the inhibition is 2.52% in [13]; 2.72% in experiment [14]; 2.43% in experiment [15]; 4.89% in experiment [16]; 9.35% in experiment [17]; 1.77% in experiment [18]. The figures for the inhibition in experiment [19] and in experiment [20] were 2.02% and 0.89%, respectively.

Take `CN(C)CCCn1c(-c2nonc2N)nc2cnccc21`: the inhibition was 0.24% in [1]; -0.78% in experiment [2]; 1.03% in [3]; 0.98% in [4]; -0.25% in experiment [5]; 3.24% in experiment [6]. Besides, the inhibition in [7] is 8.57%; in [8] it was -0.97%; in [9], 5.74%; in [10], 1.24%; in experiment [11] it was 6.08%; in experiment [12], 3.44%. Besides, the inhibition in experiment [13] amounted to 7.78%; in experiment [14] it was 0.64%; in experiment [15], 0.45%; in [16], 5.03%; in experiment [17], 6.31%; in experiment [18] it was 4.45%. Further, the inhibition came out at 5.34% in experiment [19] and 3.15% in [20].

Regarding `O=C(Nc1ccc(Oc2ccc3[nH]c(NC(=O)c4ccco4)nc3c2)cc1)Nc1cc(C(F)(F)F)ccc1F`, the inhibition is -3.75% in experiment [1]; 0.09% in experiment [2]; 0.78% in experiment [3]; -0.29% in experiment [4]; -0.75% in experiment [5]; 4.18% in [6]. For the same compound, the inhibition in [7] was 4.41%; in experiment [8] it was -4.88%; in experiment [9], 0.5%; in [10], 0.65%; in experiment [11], 0.97%; in [12], 0.73%. Moreover, the inhibition is 0.2% in experiment [13]; 0.45% in experiment [14]; -0.72% in [15]; 0.72% in [16]; 1.23% in experiment [17]; -3.78% in experiment [18]. Also, the results for the inhibition in experiment [19] and in experiment [20] were -2.12% and -4.05%, respectively.

By inhibition is commonly meant the change of the read-out against control, counted positive when it falls.
